PHOSPHO1 inh – PHOSPHO1 (human) inhibition | inhibition, % at 13.3 µM | actives 1.1% (n = 290,000) | Q8TCT1 | recombinant PHOSPHO1, absorbance phosphatase assay | AID 1565; in the data active means inhibition above about 60%
rCAG binder – r(CAG) repeat RNA binding. TO-PRO-1 dye displacement fluorescence. actives 1.3% (n = 370,000). inhibition, % at 3 µM;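 active means inhibition above the plate cutoff, the mean of all test compounds on that plate plus 3 SD, cut at about 35% in these data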;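 further: 0% = DMSO alone and 100% = 100 µM mitoxantrone as full dye displacement; higher means more dye released from RNA so lower well fluorescence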
A3G deaminase – APOBEC3G (human) deaminase inhibition | recombinant A3G, ssDNA deamination FAM/TAMRA fluorescence | inhibition, % at 20 µM | actives 0.28% (n = 330,000) | Q9HC16;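 active means inhibition of at least 40% at 20 µM, with no more than 30% in the related APOBEC3A deaminase screen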;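 further: plate controls were DMSO wells with A3G for no effect and wells lacking A3G enzyme for full effect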
ALR H2O2 inh – inhibitors of human sulfhydryl oxidase ALR; P55789; purified ALR, DTT oxidation, H2O2 HRP-luminol luminescence; inhibition, % (no concentration beside the values); actives 3.8% (n = 290,000); AID 485317;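 active means mean replicate inhibition above about 79%, with every replicate also reaching it, limit read from the data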
Target sequence (P55789 whole entry, looked up): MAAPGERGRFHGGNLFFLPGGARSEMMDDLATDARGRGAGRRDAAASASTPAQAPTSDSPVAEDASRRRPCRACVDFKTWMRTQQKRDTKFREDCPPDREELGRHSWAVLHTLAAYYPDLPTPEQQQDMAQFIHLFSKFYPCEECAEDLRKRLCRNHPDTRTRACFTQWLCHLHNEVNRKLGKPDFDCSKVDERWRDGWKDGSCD
aDG glyco up – increases alpha dystroglycan glycosylation. Pro5-aDG cells, alpha-DG glycosylation AlphaScreen (IIH6); 0% Pro5, 100% B10-LARGE cell signal. activation, % at 10 µM. actives 0.22% (n = 360,000);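 active means activation of at least 8% versus controls, or a plate z-score of at least 8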;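 further: Pro5 are CHO cells carrying HIG-tagged alpha-DG that lacks glycosylation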
APOBEC3A inh – blocks human APOBEC3A ssDNA deamination. inhibition, % at 20 µM. actives 0.41% (n = 330,000). recombinant A3A, FAM/TAMRA ssDNA deamination fluorescence;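 active means at least 40% inhibition at 20 µM here, with at most 30% in a related deaminase screen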;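 further: plate controls were A3A with DMSO for no effect and wells lacking A3A enzyme for full effect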
Target sequence (P31941 whole entry, looked up): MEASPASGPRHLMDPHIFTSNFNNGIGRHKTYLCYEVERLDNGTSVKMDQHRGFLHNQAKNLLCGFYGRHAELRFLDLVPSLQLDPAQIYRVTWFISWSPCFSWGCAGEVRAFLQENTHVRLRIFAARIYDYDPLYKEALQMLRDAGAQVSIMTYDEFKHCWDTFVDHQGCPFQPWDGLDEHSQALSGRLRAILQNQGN
rCAG binder conf – r(CAG) RNA repeat binding, confirmation; shares compounds with rCAG binder; actives 70% (n = 4,300); TO-PRO-1 dye displacement fluorescence; inhibition, % at 3 µM;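 active means inhibition above a per-plate cutoff, the mean inhibition of sample wells plus 3 SD, cut at about 35% in these data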;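 further: loss of TO-PRO-1 fluorescence as compound displaces dye from 1x1 AA loop RNA; 0% = DMSO only wells and 100% = 100 µM mitoxantrone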
dCAG dye counter – DNA CAG dye complex inhibition counter-screen | shares compounds with rCAG binder | actives 94% (n = 4,300) | d(CAG) DNA oligo TO-PRO-1 dye displacement, fluorescence | inhibition, % at 3 µM;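 active means inhibition above its plate's cutoff, the mean test-well inhibition plus 3 SD, cut at about 4.8% in these data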;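 further: 0% = DNA dye mix with DMSO and 100% = 100 µM mitoxantrone; hits displace the dye from DNA and so lower well fluorescence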
The depositor's hits bear a star; nt = no result given. Most compounds without a hit are left out; they make up all but 5.4% or so of the library.

SMILES	PHOSPHO1 inh	rCAG binder	A3G deaminase	ALR H2O2 inh	aDG glyco up	APOBEC3A inh	rCAG binder conf	dCAG dye counter
c1cc2c(cc1Nc1nc(-c3ccc4c(c3)OCO4)cs1)OCCO2	26.8	13.3	3.9	-6.8	-0.1	-0.5	nt	nt
O=C(Nc1ccccc1C(=O)O)c1cccc(NC(=O)c2ccc(Br)o2)c1	9.7	45.2*	1.2	32.5	0.0	3.1	40.0*	7.8*
O=C(Nc1ccc(S(=O)(=O)O)cc1)c1ccc2c(c1)S(=O)(=O)c1ccccc1C2=O	nt	40.1*	-5.0	-17.0	0.0	-0.6	16.7	1.6
Cc1ccccc1CN1CCCCC(NC(=O)c2ccc(F)c(F)c2)C1=O (configuration not stated)	nt	-0.4	nt	nt	nt	nt	nt	nt
CCOC(=O)c1c(NC(=O)C2C3C=CC(C3)C2C(=O)O)sc2c1CC(C)CC2 (configuration not stated)	43.9	48.3*	-6.6	24.4	0.1	-3.8	53.5*	14.4*
COc1ccc(NC(=O)CCN2CCN(S(=O)(=O)c3ccc(C(C)C)cc3)CC2)cc1	7.1	-5.0	9.7	-18.0	-0.1	5.0	nt	nt
O=C(Nc1ccc(S(=O)(=O)Nc2cnc3ccccc3n2)cc1)c1cccc(OC(F)F)c1	44.9	55.1*	-5.5	nt	0.1	-2.8	35.4*	6.7*
COc1ccc(CCNC(=O)Cn2nc(-c3ccccc3)ccc2=O)cc1	nt	-0.8	nt	nt	nt	nt	nt	nt
O=C(NCC1COc2ccccc2O1)c1ccc(NC(=O)c2c(Cl)cccc2Cl)cc1 (configuration not stated)	nt	3.9	nt	nt	nt	nt	nt	nt
CCC(CC)C1=NN2C(=N)/C(=C/c3ccc(OC(=O)c4ccco4)cc3)C(=O)N=C2S1	19.9	42.2*	-4.1	73.8	-0.8	-7.5	46.4*	12.0*
N#C/C(=C\c1ccccc1)C(=O)NNS(=O)(=O)c1cccc([N+](=O)[O-])c1	nt	36.5*	0.7	30.8	0.1	0.2	6.9	1.8
COC(=O)c1sc2nc(-c3ccco3)ccc2c1N	27.3	50.2*	5.4	98.0*	-0.1	13.5	22.6	11.7*
O=C(CN1C(=O)S/C(=C\C=C\c2ccccc2)C1=O)Nc1ccccc1C(=O)O	-5.3	77.1*	-9.8	96.9*	-0.2	-0.4	84.0*	52.1*
O=C(Nc1ccc(S(=O)(=O)Nc2ncccn2)cc1)c1ccccc1NS(=O)(=O)c1ccc(F)cc1	43.9	59.8*	-9.4	13.6	0.2	-4.0	29.1	6.5*
Cc1sc(NC(=O)c2ccco2)nc1-c1ccc2c(c1)CC(C)N2C(=O)C1CC1 (configuration not stated)	47.1	nt	-7.9	-20.2	-0.1	-0.2	nt	nt
COc1ccc(-c2coc3c(C(=O)N4CCN(C)CC4)cccc23)c(C)c1	nt	1.4	nt	nt	0.0	nt	nt	nt
O=C(NC1CCCCN(Cc2cccc(C(F)(F)F)c2)C1=O)c1c(F)cccc1F (configuration not stated)	nt	-3.4	nt	nt	nt	nt	nt	nt
CN(C)S(=O)(=O)c1cccc(NC(=S)Nc2cc(Cl)cc(Cl)c2)c1	14.8	9.4	-1.2	nt	-0.2	-0.2	nt	nt
Cc1ccc2[nH]c(C(=O)O)c(NC(=O)CN3CCN(c4cccc(C)c4C)CC3)c2c1	56.8	65.3*	-3.4	94.0*	0.0	-0.7	68.8*	28.4*
O=C(O)CCc1ccc(-c2ccccc2)n1NC(=O)c1sc2ccccc2c1Cl	18.2	56.7*	-2.0	98.0*	-0.1	0.5	32.2	10.8*
COc1ccc(OC)c(/C=C2\SC(=S)N(NS(=O)(=O)c3ccccc3)C2=O)c1	nt	86.8*	-4.4	61.2	-0.1	-5.3	66.5*	29.9*
